The target in test [1] is T1, Serine/threonine-protein kinase Nek9 (Homo sapiens) (UniProt Q8TD19).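 Further: each value is a mean percent inhibition of NEK9.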
T1 sequence (whole entry): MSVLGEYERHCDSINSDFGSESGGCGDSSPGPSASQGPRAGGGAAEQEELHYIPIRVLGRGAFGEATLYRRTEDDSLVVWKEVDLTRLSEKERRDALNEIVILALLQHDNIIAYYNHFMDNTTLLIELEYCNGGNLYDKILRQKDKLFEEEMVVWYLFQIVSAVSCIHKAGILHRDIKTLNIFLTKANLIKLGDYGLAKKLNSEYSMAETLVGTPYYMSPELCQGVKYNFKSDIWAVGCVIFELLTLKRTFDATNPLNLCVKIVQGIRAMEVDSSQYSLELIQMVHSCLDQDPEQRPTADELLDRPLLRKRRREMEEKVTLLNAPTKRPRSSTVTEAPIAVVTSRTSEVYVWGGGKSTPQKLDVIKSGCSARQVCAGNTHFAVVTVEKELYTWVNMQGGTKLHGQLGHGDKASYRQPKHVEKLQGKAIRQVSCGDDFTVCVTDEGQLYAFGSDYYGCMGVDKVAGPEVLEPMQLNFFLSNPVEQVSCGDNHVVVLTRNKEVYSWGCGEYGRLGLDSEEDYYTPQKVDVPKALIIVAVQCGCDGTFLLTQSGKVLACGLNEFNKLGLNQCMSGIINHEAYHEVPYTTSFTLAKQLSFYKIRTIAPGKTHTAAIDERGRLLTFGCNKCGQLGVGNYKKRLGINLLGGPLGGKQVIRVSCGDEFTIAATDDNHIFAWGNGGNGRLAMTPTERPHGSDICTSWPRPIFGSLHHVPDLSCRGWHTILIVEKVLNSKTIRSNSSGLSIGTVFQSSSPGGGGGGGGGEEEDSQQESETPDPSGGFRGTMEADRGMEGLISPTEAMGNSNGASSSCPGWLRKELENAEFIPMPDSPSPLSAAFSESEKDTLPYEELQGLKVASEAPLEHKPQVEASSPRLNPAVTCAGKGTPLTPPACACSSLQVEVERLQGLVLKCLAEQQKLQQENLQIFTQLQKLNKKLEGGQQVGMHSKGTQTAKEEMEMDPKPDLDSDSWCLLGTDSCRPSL
Conditions: at 1 µM.

The target in test [2] is Serine/threonine-protein kinase PLK1 (Homo sapiens) (UniProt P53350). Conditions: at 0.1 µM.
Sequence of Serine/threonine-protein kinase PLK1 (Homo sapiens) (P53350 whole entry): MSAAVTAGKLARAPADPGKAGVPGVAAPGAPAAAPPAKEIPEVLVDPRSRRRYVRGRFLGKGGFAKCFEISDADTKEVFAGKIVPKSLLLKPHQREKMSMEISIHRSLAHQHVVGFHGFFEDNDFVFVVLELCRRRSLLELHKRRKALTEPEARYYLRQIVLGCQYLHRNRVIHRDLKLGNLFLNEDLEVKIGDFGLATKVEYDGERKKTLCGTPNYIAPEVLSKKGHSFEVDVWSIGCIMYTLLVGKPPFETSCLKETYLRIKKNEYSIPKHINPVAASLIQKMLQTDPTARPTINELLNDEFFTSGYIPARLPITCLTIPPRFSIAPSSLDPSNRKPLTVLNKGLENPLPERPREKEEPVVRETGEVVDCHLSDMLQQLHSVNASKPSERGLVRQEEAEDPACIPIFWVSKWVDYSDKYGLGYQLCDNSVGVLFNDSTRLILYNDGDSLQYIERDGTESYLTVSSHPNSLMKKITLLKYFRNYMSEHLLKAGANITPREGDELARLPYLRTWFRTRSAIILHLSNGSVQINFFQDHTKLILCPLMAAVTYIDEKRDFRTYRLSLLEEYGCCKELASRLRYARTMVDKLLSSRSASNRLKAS
Test [3] has the same target. As to conditions: at 1 µM.
Test [4] has as its target T2, Dual specificity protein kinase TTK (Homo sapiens) (UniProt P33981).
T2 sequence (whole entry): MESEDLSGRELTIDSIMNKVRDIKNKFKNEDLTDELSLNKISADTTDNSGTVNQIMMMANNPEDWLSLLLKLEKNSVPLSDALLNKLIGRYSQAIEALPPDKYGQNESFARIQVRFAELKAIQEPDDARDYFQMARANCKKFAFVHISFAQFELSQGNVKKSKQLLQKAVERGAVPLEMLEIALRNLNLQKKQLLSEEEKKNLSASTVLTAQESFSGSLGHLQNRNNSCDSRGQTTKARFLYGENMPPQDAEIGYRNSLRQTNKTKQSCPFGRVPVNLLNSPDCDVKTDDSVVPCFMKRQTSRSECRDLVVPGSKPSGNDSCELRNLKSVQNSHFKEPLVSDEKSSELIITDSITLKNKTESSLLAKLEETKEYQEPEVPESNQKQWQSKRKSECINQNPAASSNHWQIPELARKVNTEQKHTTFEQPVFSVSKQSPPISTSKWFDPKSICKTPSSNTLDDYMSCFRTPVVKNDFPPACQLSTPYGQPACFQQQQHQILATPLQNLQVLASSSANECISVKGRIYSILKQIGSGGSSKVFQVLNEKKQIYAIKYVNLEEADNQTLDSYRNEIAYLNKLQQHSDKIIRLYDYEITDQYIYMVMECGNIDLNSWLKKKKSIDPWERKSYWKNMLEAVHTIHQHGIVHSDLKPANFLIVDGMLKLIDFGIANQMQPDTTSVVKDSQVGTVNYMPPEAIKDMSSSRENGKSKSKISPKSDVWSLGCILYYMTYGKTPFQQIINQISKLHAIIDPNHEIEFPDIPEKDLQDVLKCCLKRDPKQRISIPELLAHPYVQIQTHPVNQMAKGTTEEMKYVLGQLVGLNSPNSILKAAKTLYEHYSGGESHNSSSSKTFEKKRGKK
Conditions: at 0.1 µM.

In test [5] the test system is T3, Receptor-type tyrosine-protein kinase FLT3 (Homo sapiens), P36888 [D835Y].
T3 sequence (whole entry): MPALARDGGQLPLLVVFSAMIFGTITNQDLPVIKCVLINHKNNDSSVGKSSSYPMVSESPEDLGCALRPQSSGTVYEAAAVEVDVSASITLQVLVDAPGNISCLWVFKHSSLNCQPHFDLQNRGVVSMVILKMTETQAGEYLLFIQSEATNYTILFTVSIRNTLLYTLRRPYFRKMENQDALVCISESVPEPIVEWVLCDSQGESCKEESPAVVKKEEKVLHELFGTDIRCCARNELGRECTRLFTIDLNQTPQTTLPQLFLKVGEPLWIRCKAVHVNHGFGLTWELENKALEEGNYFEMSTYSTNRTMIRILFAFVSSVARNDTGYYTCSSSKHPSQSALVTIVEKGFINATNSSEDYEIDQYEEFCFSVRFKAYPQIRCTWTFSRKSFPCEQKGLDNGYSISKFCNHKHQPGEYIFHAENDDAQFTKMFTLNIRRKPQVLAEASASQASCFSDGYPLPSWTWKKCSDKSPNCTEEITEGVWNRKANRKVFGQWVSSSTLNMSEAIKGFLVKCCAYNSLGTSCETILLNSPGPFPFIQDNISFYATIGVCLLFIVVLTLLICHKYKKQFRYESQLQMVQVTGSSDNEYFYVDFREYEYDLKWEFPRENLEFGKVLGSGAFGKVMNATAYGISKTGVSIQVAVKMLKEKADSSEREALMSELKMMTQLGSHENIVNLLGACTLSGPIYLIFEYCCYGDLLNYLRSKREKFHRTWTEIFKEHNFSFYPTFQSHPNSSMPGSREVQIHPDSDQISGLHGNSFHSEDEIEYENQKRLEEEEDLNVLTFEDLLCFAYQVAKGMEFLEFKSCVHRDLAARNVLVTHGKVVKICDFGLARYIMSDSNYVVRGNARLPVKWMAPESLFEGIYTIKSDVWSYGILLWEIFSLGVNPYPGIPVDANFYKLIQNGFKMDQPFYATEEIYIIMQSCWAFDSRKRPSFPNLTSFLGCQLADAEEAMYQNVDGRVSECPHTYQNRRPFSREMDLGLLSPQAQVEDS
Conditions: at 1 µM.

Test [6] deals with Vascular endothelial growth factor receptor 3 (Homo sapiens) (UniProt P35916). As to conditions: at 0.1 µM.
Test [7] shares this target. As to conditions: at 1 µM.
The target of test [8] is Macrophage colony-stimulating factor 1 receptor (Homo sapiens) (UniProt P07333). Conditions: at 0.1 µM.
Sequence of Macrophage colony-stimulating factor 1 receptor (Homo sapiens) (P07333 whole entry): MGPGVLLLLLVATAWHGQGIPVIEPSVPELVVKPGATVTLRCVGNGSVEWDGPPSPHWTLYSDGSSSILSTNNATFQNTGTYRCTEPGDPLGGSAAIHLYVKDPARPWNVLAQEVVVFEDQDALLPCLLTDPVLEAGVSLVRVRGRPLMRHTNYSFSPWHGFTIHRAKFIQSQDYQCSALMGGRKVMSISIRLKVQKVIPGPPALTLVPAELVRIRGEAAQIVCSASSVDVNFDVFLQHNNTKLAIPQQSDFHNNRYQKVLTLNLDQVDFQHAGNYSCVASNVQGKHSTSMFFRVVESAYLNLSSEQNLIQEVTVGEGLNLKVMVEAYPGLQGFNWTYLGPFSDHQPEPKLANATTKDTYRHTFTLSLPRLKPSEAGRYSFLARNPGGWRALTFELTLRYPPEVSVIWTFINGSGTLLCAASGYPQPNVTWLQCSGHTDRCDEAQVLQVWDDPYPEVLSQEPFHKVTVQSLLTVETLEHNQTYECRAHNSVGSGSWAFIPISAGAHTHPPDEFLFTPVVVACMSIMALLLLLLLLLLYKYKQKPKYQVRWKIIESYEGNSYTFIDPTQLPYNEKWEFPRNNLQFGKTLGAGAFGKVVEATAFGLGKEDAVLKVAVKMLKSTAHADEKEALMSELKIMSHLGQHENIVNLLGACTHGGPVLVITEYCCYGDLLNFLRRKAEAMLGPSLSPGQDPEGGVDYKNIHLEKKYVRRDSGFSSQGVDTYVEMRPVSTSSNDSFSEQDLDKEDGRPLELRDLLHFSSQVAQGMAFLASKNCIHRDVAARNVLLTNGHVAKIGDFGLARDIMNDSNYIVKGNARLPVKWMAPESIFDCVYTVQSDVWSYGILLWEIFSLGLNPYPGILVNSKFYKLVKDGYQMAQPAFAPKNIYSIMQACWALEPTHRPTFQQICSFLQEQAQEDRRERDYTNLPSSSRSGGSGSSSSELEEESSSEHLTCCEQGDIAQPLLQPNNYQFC
Test [9] has the same target. Conditions: at 1 µM.
The target of test [10] is Tyrosine-protein kinase Fyn (Homo sapiens) (UniProt P06241). As to conditions: at 0.1 µM.
Test [11] has the same target. As to conditions: at 1 µM.
For test [12], the target named is Tyrosine-protein kinase HCK (Homo sapiens) (UniProt P08631). Conditions: at 0.1 µM.
Sequence of Tyrosine-protein kinase HCK (Homo sapiens) (P08631 2-526 limits assumed): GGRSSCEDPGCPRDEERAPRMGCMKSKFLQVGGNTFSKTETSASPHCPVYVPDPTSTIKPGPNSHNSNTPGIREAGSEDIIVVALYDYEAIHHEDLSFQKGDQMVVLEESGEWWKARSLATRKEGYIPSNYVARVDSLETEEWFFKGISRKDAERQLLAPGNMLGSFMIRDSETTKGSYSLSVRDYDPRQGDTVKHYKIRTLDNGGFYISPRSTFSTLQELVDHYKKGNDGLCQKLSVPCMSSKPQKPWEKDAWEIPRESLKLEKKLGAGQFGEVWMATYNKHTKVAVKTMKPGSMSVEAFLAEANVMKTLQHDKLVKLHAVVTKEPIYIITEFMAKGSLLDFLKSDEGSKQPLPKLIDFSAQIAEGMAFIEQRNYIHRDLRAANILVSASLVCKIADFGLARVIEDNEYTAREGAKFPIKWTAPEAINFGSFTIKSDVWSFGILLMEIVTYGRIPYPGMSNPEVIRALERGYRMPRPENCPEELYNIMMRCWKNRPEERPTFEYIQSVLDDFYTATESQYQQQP
Test [13] has the same target. As to conditions: at 1 µM.
Test [14] deals with Insulin-like growth factor 1 receptor (Homo sapiens) (UniProt P08069). As to conditions: at 0.1 µM.
Test [15] shares this target. As to conditions: at 1 µM.
Test [16] has as its target Insulin receptor (Homo sapiens) (UniProt P06213). Conditions: at 0.1 µM.
Test [17] shares this target. Conditions: at 1 µM.
Test [18] addresses Insulin receptor-related protein (Homo sapiens) (UniProt P14616). Conditions: at 0.1 µM.
Test [19] has the same target. As to conditions: at 1 µM.
The target of test [20] is T4, Tyrosine-protein kinase ITK/TSK (Homo sapiens) (UniProt Q08881).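 Further: mean percent inhibition of ITK from the GSK PKIS screen.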
T4 sequence (whole entry): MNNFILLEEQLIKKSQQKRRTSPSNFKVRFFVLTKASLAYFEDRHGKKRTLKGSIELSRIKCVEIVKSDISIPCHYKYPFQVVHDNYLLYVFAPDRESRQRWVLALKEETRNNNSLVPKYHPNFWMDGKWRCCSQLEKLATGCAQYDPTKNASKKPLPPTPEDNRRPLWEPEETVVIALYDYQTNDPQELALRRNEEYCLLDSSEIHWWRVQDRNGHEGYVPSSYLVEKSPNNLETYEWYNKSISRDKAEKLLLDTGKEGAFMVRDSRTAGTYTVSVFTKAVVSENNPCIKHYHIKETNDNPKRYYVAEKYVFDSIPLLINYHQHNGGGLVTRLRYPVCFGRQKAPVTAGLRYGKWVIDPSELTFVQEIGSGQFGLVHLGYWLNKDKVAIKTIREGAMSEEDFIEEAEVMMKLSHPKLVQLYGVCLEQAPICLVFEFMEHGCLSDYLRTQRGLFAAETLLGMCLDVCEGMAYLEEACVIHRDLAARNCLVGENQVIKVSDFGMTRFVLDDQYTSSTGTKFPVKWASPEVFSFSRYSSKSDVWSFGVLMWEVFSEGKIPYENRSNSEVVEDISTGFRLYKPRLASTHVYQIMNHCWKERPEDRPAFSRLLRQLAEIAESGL
As to conditions: at 0.1 µM.

Among the data in ChEMBL document CHEMBL1961873, “Compounds: GSK PKIS; Assays: Nanosyn kinase panel” (2012) are inhibition values, retold here.

Each structure is given as a SMILES string.

Sequence of Insulin receptor-related protein (Homo sapiens) (P14616 27-742 limits assumed): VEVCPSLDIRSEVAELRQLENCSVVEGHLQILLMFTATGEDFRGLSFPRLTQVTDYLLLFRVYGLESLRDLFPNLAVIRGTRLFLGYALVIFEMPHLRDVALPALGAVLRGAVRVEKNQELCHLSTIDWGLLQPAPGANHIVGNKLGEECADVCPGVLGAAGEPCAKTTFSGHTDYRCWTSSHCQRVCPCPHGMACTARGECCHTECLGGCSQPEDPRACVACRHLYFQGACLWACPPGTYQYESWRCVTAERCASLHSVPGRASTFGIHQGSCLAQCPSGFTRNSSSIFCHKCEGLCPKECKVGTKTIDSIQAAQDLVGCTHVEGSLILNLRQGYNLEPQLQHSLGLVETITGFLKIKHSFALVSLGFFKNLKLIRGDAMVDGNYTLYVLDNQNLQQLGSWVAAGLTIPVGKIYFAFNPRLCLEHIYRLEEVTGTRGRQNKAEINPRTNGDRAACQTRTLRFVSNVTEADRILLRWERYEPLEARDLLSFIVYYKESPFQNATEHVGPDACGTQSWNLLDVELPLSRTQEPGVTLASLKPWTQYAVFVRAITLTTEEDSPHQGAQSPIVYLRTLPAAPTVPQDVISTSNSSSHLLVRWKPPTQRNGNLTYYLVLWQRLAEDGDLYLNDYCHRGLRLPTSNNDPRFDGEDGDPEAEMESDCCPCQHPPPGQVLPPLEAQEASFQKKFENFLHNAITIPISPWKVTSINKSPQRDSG
Sequence of Insulin receptor-related protein (Homo sapiens) (P14616 747-1297 limits assumed): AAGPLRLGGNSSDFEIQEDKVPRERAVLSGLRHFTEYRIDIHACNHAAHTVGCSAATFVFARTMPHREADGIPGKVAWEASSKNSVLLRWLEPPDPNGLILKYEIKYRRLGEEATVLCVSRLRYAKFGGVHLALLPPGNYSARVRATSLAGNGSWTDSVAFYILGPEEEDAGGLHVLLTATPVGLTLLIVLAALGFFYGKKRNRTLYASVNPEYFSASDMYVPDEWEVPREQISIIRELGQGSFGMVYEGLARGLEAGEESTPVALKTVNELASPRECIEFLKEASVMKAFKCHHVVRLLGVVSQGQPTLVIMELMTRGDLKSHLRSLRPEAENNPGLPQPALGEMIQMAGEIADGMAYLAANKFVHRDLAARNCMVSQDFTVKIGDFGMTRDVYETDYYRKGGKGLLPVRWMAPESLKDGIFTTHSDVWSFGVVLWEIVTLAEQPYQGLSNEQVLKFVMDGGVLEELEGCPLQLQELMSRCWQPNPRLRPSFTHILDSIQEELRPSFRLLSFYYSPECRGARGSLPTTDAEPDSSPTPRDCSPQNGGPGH
Sequence of Insulin receptor (Homo sapiens) (P06213 28-758 limits assumed): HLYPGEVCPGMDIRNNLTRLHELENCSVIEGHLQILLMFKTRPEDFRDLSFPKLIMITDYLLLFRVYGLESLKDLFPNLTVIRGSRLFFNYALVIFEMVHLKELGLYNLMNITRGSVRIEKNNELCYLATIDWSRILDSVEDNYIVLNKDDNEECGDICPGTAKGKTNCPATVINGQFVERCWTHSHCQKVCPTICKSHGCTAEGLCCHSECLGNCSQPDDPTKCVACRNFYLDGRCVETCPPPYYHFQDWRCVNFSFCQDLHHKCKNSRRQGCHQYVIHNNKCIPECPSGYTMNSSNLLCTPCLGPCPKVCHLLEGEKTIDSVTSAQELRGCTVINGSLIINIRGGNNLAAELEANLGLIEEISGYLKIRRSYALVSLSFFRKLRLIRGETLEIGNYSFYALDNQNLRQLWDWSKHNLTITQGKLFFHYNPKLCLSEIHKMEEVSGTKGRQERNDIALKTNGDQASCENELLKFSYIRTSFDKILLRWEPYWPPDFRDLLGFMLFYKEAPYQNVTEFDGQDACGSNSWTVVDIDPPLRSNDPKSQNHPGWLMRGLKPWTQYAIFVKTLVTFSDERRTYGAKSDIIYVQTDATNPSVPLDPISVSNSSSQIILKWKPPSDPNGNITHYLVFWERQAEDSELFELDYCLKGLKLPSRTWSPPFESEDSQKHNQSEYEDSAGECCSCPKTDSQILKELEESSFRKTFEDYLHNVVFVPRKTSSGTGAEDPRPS
Sequence of Insulin receptor (Homo sapiens) (P06213 763-1382 limits assumed): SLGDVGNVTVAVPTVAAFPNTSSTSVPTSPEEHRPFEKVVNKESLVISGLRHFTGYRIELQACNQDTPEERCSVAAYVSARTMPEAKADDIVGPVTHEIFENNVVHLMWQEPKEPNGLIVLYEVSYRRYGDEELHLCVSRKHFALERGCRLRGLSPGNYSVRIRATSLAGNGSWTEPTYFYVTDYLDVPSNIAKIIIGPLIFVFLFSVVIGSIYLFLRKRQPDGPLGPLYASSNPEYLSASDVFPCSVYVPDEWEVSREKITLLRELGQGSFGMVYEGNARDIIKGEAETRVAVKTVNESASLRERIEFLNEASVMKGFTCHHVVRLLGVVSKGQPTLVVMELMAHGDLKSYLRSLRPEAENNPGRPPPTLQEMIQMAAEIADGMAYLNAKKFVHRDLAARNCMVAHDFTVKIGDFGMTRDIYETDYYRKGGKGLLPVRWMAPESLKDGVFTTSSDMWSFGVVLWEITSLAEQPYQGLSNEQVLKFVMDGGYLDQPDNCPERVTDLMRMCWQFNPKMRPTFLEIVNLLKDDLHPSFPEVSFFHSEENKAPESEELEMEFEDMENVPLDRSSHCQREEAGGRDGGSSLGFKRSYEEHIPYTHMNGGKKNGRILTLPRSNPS

One may read the inhibition as the change of the read-out against control, counted positive when it falls. `Fc1ccc(-c2ncn(C3CCNCC3)c2-c2ccnc(Oc3ccc4c(c3)OCO4)n2)cc1`: the inhibition is 7.95% in [1]; 4.77% in test [2]; 3.7% in test [3]; 7.25% in [4]; -0.75% in test [5]; 3.31% in test [6]. Moreover, the inhibition is 5.76% in [7]; 2.5% in test [8]; 12.1% in [9]; 1.06% in test [10]; 3.17% in [11]; 6.2% in [12]. For the same compound, the inhibition in test [13] came out at 10.9%; in test [14] it was 0.4%; in test [15], 2.16%; in test [16], 2.85%; in test [17] it was 3.42%; in [18], 3.09%. In addition, the results for the inhibition in test [19] and in [20] were 3.51% and 1.6%, respectively.
For `COC(=O)Nc1nc2ccc(Sc3ccc(NC(=O)Nc4cc(C(F)(F)F)ccc4F)cc3)cc2[nH]1`, the inhibition was -0.45% in test [1]; -0.3% in test [2]; 0.84% in test [3]; 1.23% in test [4]; 6.34% in [5]; 14.8% in test [6]. The inhibition in [7] was 21.7%; in [8], 0.81%; in test [9], 3.42%; in test [10] it was -1.41%; in test [11], 3.27%; in test [12], 39.5%. The inhibition was 14.4% in test [13]; 10.6% in test [14]; 6.91% in test [15]; 2.28% in [16]; -0.75% in [17]; 1.45% in test [18]. Moreover, the inhibition is -0.55% in test [19] and 0.19% in test [20].
Regarding `O=C(Nc1n[nH]c2cc(-c3ccccc3)ccc12)C1CC1`, the inhibition in test [1] was determined as 5.87%; in test [2], 5.16%; in [3] it was 2.83%; in test [4] it was 5.95%; in test [5], 4.54%; in test [6] it was 16.2%. The inhibition in test [7] amounted to 16.9%; in test [8] it was 4.54%; in test [9] it was 5.1%; in [10] it was 1.14%; in [11], 5.27%; in test [12] it was 8.61%. Moreover, the inhibition turned out to be 15.8% in test [13]; 10.5% in test [14]; 11.2% in test [15]; 3.96% in test [16]; 5.84% in [17]; 2.53% in test [18]. Moreover, the inhibition in test [19] was found to be 0.58%; in [20], 1.56%.
Take `O=C(NCC1CC1)c1ccc(-c2cccc(C(=O)NC3CC3)c2)cc1`: the inhibition is -2.12% in test [1]; 1.33% in test [2]; -0.14% in test [3]; 2.34% in test [4]; 4.69% in test [5]; 1.32% in [6]. The inhibition in test [7] amounted to 1.97%; in [8], 1.67%; in [9], 5.35%; in [10], 1.58%; in [11], 2.23%; in test [12], 2.5%. Further, the inhibition in test [13] was 7.59%; in test [14], 2.46%; in test [15], 4.73%; in test [16], 1.73%; in [17] it was 3.95%; in [18] it was 1.19%. The figures for the inhibition in [19] and in test [20] were 2.93% and 1.15%, respectively.
For `N#Cc1ccc(Oc2nccc(-c3c(-c4ccc(F)cc4)ncn3C3CCNCC3)n2)cc1`, the inhibition was 9.35% in [1]; 4.8% in test [2]; 4.75% in [3]; 8.02% in test [4]; 4.07% in [5]; -3.29% in test [6]. In addition, the inhibition in test [7] is -0.83%; in test [8], 0.11%; in test [9], 9.12%; in test [10], -0.87%; in test [11], 3.01%; in test [12] it was 5.66%. Besides, the inhibition was 5.1% in [13]; -0.43% in test [14]; 0.96% in test [15]; 3.29% in test [16]; 3.86% in test [17]; 3.14% in [18]. The figures for the inhibition in [19] and in [20] were 4.24% and -0.47%, respectively.
Turning to `O=C1Nc2ccccc2/C1=C/Nc1ccc(-n2cncn2)cc1`, the inhibition in [1] is 12.4%; in test [2] it was 4.56%; in [3], 2.82%; in [4] it was 22.4%; in [5], 45.8%; in test [6] it was 16.8%. Further, the inhibition in test [7] came out at 40.2%; in [8], 6.47%; in test [9], 34.5%; in test [10] it was 2.68%; in [11] it was 7.09%; in test [12], 5.82%. The inhibition in [13] is 11.7%; in test [14], 10.8%; in test [15] it was 16.7%; in [16], 9.38%; in test [17], 14.8%; in [18] it was 2.54%. For the same compound, the inhibition amounted to 5.98% in test [19] and 1.26% in [20].
